Sampled rows, rich in hits. Any-hit rate of the full collection: about 2%.
S1P2 agonist: S1P2 receptor agonists, primary screen, cell-based | Sphingosine 1-phosphate receptor 2 (Homo sapiens), O95136 | S1P2-expressing cell line, agonist reporter read-out | activation, % at 4.5 µM | actives 0.46% (n = 97,000) | AID 729, 2007; in the data active = activation above about 16%;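 note: 0% = vehicle low control and 100% = maximal reference agonist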
Target sequence (O95136 whole entry, looked up): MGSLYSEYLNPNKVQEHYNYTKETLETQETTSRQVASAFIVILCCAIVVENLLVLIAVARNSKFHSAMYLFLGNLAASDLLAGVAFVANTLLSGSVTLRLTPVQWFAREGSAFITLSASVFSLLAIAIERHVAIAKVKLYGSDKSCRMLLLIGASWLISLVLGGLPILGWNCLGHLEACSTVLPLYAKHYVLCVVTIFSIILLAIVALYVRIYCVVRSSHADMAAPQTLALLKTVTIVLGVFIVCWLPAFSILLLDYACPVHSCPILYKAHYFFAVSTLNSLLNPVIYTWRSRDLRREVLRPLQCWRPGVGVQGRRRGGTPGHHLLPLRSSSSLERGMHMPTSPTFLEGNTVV
S1P2 antag: human S1P2 receptor antagonists, primary screen, cell-based; actives 0.21% (n = 97,000); AID 736, 2007; cell-based S1P2 antagonist assay, inhibition at 5 uM; inhibition, % at 5 µM; Sphingosine 1-phosphate receptor 2 (Homo sapiens), O95136; in the data active = inhibition above about 45%;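 note: CRE beta-lactamase reporter cells expressing human S1P2 stimulated with S1P; 0% = agonist at EC80 alone and 100% = agonist plus reference antagonist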
PLAP activator: PLAP enzyme activators, biochemical, luminescence, HTS. actives 1.2% (n = 96,000). activation fold at 20 µM. AID 696, 2007. purified PLAP enzyme, luminescent substrate read-out; stronger effect = higher value; in the data active = activation fold above about 2
GALR2 blocker: GALR2 antagonists in receptor-expressing cells, primary screen; inhibition, % at 4 µM; Galanin receptor type 2 (Homo sapiens), O43603; antagonist mode; actives 0.39% (n = 140,000);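 note: cells stimulated with galanin 1-16 at roughly its EC80; 0% = agonist challenge control and 100% = basal control without agonist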
GALR2 agonist: GALR2 receptor agonists, primary screen, cell-based; GALR2-expressing cells, agonist activation read-out; AID 803, 2007; Galanin receptor type 2 (Homo sapiens), O43603; actives 0.48% (n = 140,000); activation, % (test concentration not listed); in the data active = activation above about 5%, passing the limit was not always enough;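 note: 0% = vehicle buffer wells and 100% = reference agonist at full effect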
GALR2 blk conf: GALR2 antagonists, retest of hits, confirmation, cell-based; inhibition, % at 4 µM; GALR2-expressing cells, antagonist mode, inhibition; AID 866, 2007; shares compounds with GALR2 blocker; actives 60% (n = 480);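 note: cells stimulated with galanin at about its EC80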
BLA inhib ctr: inhibitors of NFAT-driven beta-lactamase reporter, confirmation, counter-screen for GALR2 antagonist project, CHO NFAT-bla cells, FRET readout. actives 36% (n = 480). thapsigargin-stimulated. AID 867, 2007. shares compounds with GALR2 blocker. inhibition, % at 4.2 µM;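 active = inhibition above the mean inhibition across tested compounds plus 3 SD, cut at about 27% in these data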;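 note: 0% = 500 nM thapsigargin stimulated wells and 100% = unstimulated BSA only wells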
* hit, by the source's call; x = no result given; ! = not confirmed by another sample. Cut-off read from the data, not from the text of the source, unless noted: active = inhibition above about 27%; inactive = the rest.

SMILES	S1P2 agonist	S1P2 antag	PLAP activator	GALR2 blocker	GALR2 agonist	GALR2 blk conf	BLA inhib ctr
CC(=O)C(=Nc1ccccc1Cl)NNc1ccc(Cl)cc1	-4.5	-31.3	x	27.6*	-2.0	13.9	0.0
Cc1ccc(/C=C2\C(=O)Nc3ccccc32)o1	x	x	x	1.2	-0.9	x	x
COc1cccc(/C=C/C(=O)OCC(=O)NCc2ccco2)c1	x	x	x	8.8	-1.1	x	x
Cc1cccc(NC(=O)CCSc2nncn2C)c1	0.8	-11.0	x	-2.2	-2.9	x	x
Cn1nnnc1SCC(=O)NC(=O)Cc1ccccc1	-2.2	13.3	1	-7.7	-0.9	x	x
COc1ccc(Cl)c(NCCC(=O)O)c1	-14.2	7.4	x	0.7	-1.1	x	x
O=C(Cc1cccs1)Nc1cccc(-c2nc3cc4ccccc4cc3[nH]2)c1	x	x	x	27.5*	-0.5	30.1*	9.9
CCOCC(=O)Nc1nnc(COC)s1	-4.5	1.1	1.1	-1.8	0.0	x	x
CC1=C(C)/C(=N\OS(=O)(=O)c2ccc(C)cc2)C=CC1=O	x	x	x	85.2*	-0.7	70.3*	64.0*
Cc1ccc(Cn2ncc(Cl)c(Cl)c2=O)cc1	x	x	x	22.3	0.0	x	x
COc1ccc(NC(=O)CSc2nc(N)c(C#N)cc2C#N)cc1	-0.9	-0.8	1.1	-4.4	0.1	x	x
O=C(CC1NC(=O)NC1=O)Nc1ccc(Cl)cc1 (configuration not stated)	-4.3	3.2	1.2	-6.3	-0.6	x	x
Cc1cccc(S(=O)(=O)C(C#N)c2nc3ccccc3nc2N2CC(C)OC(C)C2)c1 (configuration not stated)	-5.6	17.2	1.4	28.4*	-0.1	1.9	-1.0
O=c1c(Cl)c(Cl)cnn1-c1ccccc1	x	x	x	88.3*	-3.0	91.6*	77.6*
COc1cc(S(=O)(=O)NCCc2ccc3c(c2)OCO3)ccc1-n1cnnn1	-1.5	2.4	1.5	-7.6	-3.4	x	x
O=C(Cc1c2ccccc2nc2ccccc12)c1ccccc1	x	x	x	-3.2	-0.3	x	x
Cc1ccc(S(=O)(=O)c2c(N)n(/N=C/c3ccco3)c3nc4ccccc4nc23)cc1	-4.8	-9.2	1.6	-10.0	-0.5	x	x
CN(C)CCNC(=O)/C(=C/c1ccc(-c2cccc(Cl)c2)o1)NC(=O)c1ccccc1	x	x	x	-0.6	1.3	x	x
CCOC(=O)c1cnn(-c2nc3c(C)cccc3s2)c1C	-3.9	5.8	0.8	31.8*	-3.8	-1.0	4.2
COc1ccc2oc(-c3ccc(C)c(NC(=O)c4ccc(N5CCOCC5)c([N+](=O)[O-])c4)c3)nc2c1	-4.2	22.8	0.9	-13.9	-1.6	x	x
O=S(=O)(Nc1cc(Sc2cccc3cccnc23)c(O)c2ccccc12)c1ccccc1	x	x	x	31.2*	0.4	23.9	9.9
O=C1Nc2ccccc2/C1=C/C(=O)c1cccs1	-6.8	4.0	0.8	27.2*	-2.9	30.2*	10.6
Cc1nn(C)c(Oc2ccc(Cl)cc2)c1C(=O)Nc1ccc(F)cc1F	-2.1	-18.1	1.1	12.1	-1.7	x	x
O=C(NCCO)C1(c2ccc(Cl)cc2)CCCC1	-3.1	-10.5	1.3	2.7	-0.5	x	x
Nn1cnnc1N/N=C/c1cc(Br)cc(Br)c1O	-0.6	-9.9	1.3	31.2*	-3.8	7.8	0.5
SMILES	S1P2 agonist	S1P2 antag	PLAP activator	GALR2 blocker	GALR2 agonist	GALR2 blk conf	BLA inhib ctr
CC(C)c1ccc(Nc2cnn(C34CC5CC(CC(CC(=O)O)(C5)C3)C4)c(=O)c2Cl)cc1	-7.0	-3.9	0.9	-9.5	-2.3	x	x
CCc1cc(C(=O)COc2ccccc2F)c(O)cc1O	-6.0	-8.9	0.9	-2.6	-2.1	x	x
CC(=O)c1sc(NC(=O)C2(F)C(F)(F)C(F)(F)C(F)(F)C(F)(F)C2(F)F)nc1C	x	x	1.2	19.6	-2.1	x	x
CCOc1ccc(S(=O)(=O)Nc2ccccc2C(=O)NCC2CCCO2)cc1 (configuration not stated)	-6.4	16.9	1.1	3.7	-3.2	x	x
C=C1C(=O)[C@@]23[C@H](O)C[C@@H]4C(C)(C)CC[C@H](O)[C@@]4(C)[C@@H]2CC[C@@H]1[C@H]3O	x	x	x	38.0*	-0.2	38.2*	58.0*
Fc1ccc(SCCc2ccncc2)cc1	-4.5	18.4	1	32.2*!	-3.1	6.4	-0.1
CCOc1ccc(NC(=S)NN(C)C(=S)Nc2ccc(OCC)cc2)cc1	x	x	x	3.0	-0.4	x	x
O=c1c(Cl)c(Cl)cnn1Cc1ccccc1Cl	x	x	x	62.6*	2.1	64.4*	60.9*

Source: PubChem
